High-throughput results deposited in PubChem BioAssay by Broad Institute.
MITF TRPM1 HTS – increases MITF-driven TRPM1 promoter luciferase signal. SK-MEL-5 TRPM1-promoter luciferase, 24 h; % of positive control, neutral wells = 0. activation, % at 12.5 µM. AID 588334. actives 0.75% (n = 300,000);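 active means mean activation of at least 80% with every replicate also reaching 80%; inconclusive means mean reaches 80% but some replicate falls short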
F508del corr – correctors of CFTR F508del function in bronchial epithelial cells; actives 0.36% (n = 350,000); activity (quench increase), % at 7.58 µM; CFBE cells, YFP halide quenching; stimulated with forskolin plus potentiator P3; % fluorescence drop versus neutral controls;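 active means mean added fluorescence quench of at least 8% versus neutral control, with both replicates also reaching 8%; inconclusive means only one of the mean or replicate conditions met; inactive means mean below 8% and not both replicates reaching 8%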;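 further: cells transiently co-express mutant CFTR-F508del with the halide-sensitive YFP; corrector assay measuring rescue of mutant channel to the surface after 24 h compound exposure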
Wnt act – Wnt/beta-catenin pathway activation | Wnt/beta-catenin reporter cell assay, activator, plate reader | actives 1.2% (n = 300,000) | activation, % at 9.35 µM; in the data active means activation above about 30%, passing the limit was not always enough; inconclusive means no clear call, values can overlap the other calls
HIV Env fusion – inhibitors of HIV Env-mediated cell fusion; actives 1.1% (n = 360,000); inhibition, % at 12.3 µM; HeLa-JRFL Env/CEM21 cell fusion, luciferase;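 active means mean replicate inhibition score of at least 50 and every replicate individually at or above 50; inconclusive means only one of the two criteria met; inactive means mean below 50 and not all replicates reaching 50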
GSIS activator – primary screen for activators of insulin secretion dependent on glucose, INS-1E cells, GLuc reporter luminescence. INS-1E GLuc reporter insulin secretion, 2-3 h. activation, % at 16.6 µM. actives 0.61% (n = 370,000);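 active means lowest replicate activation of at least 40%, so every replicate reaches that level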
Hits are given with their value; i = inactive; ? = inconclusive; nt = no result given; ! = not active in a repeat; [ ] = another dose, or the depositor's remark. In the library only some 2.7% were active in any assay of this set; here they are far more common.

SMILES	MITF TRPM1 HTS	F508del corr	Wnt act	HIV Env fusion	GSIS activator
CC(C)CNC(=O)COCc1cc(-c2ccc3c(c2)OCO3)on1	i	i	i	i	i
C[C@H]1CN([C@@H](C)CO)S(=O)(=O)c2ccc(-c3ccccc3)cc2O[C@H]1CN(C)CC1CC1	nt	i	nt	i	i
CCN1C(=O)[C@H]2[C@@H](c3ccc(C)cc3)N3C(=O)N(c4cccc(Cl)c4)C(=O)[C@@]3(C)[C@H]2C1=O	i	i	i	i	i
CCSc1nnc(N2C(=O)CC(c3ccsc3)C3=C2CC(C)(C)CC3=O)s1 (stereo unspecified)	i	i	i	58.3	i
C[C@@H]1CN([C@H](C)CO)C(=O)c2cc(NS(=O)(=O)c3ccc(Cl)cc3)ccc2O[C@@H](C)CCCCO[C@@H]1CN(C)C(=O)NC1CCCCC1	nt	i	nt	i	i
C[C@@H]1CN([C@@H](C)CO)C(=O)c2cc(Br)cnc2O[C@H]1CN(C)C(=O)C1CC1	nt	i	i	i	46!
N#CCSc1nc2ccccc2c(=O)n1CC1CCCC1	i	i	i	i	43.7
CCCOC1CCCN(C(=O)c2cc(COc3ccc(F)c(F)c3)on2)C1 (stereo unspecified)	90	i	i	i	i
Fc1ccc(-n2nnc(-c3ccccc3)n2)cc1	i	i	i	i	i
CCNC(=O)[C@H]1[C@H](CO)[C@H]2Cn3c(ccc(-c4cccc(F)c4)c3=O)[C@@H]1N2C(C)=O	nt	nt	nt	nt	i
COc1ccc2c3c(n(C)c2c1)[C@@H](CO)N(C(=O)c1ccccc1)CC31CN(Cc2ccccc2OC)C1	nt	nt	nt	nt	i
CC(C)NC(=O)Nc1ccc2c(c1)CC(=O)N(C)C[C@H](C)[C@@H](CN(C)C(=O)OC(C)(C)C)O2	nt	nt	nt	nt	i
O/N=C1\CC/C(=N\O)c2nn(-c3ccccc3Cl)nc21	i	nt	nt	i	i
c1ccc(-n2nnc(-c3nccs3)n2)cc1	?	i	40.0	i	i
Cc1ccc(-c2ccc([C@@H]3[C@@H]4CN(Cc5ccccc5F)C[C@H]3N4)cc2)cc1	nt	i	nt	nt	83
COc1ccc(O)c(/C=N/Nc2nc3ccccc3[nH]2)c1	i	i	i	i	i
COc1ccccc1C(=O)Nc1ccc(NC(=O)c2ccco2)cn1	92	i	i	i	i
Cc1cc(C)c(CSc2nnnn2-c2ccc(C(=O)O)cc2)c(C)c1	i	i	i	i	89
CCC/C=C/c1ccc(CN2C(CC(C)C)C(=O)N(Cc3cn(CC4CCCCC4)nn3)CCS2(=O)=O)cc1 (stereo unspecified)	nt	i	i	89	i
O=C(COC(=O)[C@H](Cc1c[nH]c2ccccc12)NC(=O)c1ccc(Cl)cc1)Nc1ccc2c(c1)OCO2	i	nt	nt	i	nt
NC(Cc1ccc(Cl)cc1)c1csc(NC(=O)Nc2ccccc2)n1 (stereo unspecified)	nt	i	i	61	nt
CC(=O)Nc1ccc(C(=O)COC(=O)C2CC2C)c(F)c1 (stereo unspecified)	107	i	42	nt	i
CCN(C(=O)C12CC3CC(CC(C3)C1)C2)C1CCS(=O)(=O)C1 (stereo unspecified)	i	i	i	i	59
Cc1ccc(C(=O)Nc2ccc3c(c2)ncn3C)cc1	i	nt	38	i	nt
Cc1c(C(=O)Nc2nccs2)oc2ccc(Br)cc12	i	i	i	i	nt
SMILES	MITF TRPM1 HTS	F508del corr	Wnt act	HIV Env fusion	GSIS activator
COc1ccc(S(=O)(=O)N(C)C[C@@H]2Oc3ccc(NC(=O)Nc4ccc(C(F)(F)F)cc4)cc3C(=O)N([C@@H](C)CO)C[C@@H]2C)cc1	nt	i	nt	67.4[16.7 µM]	i
c1ccc(CN2CCN(c3ncnc4c3[nH]c3ccccc34)CC2)cc1	i	nt	nt	nt	nt
CCCOCCOC(=O)c1[nH]c2c(c1C)C(=O)CC(c1cc(OC)ccc1OC)C2 (stereo unspecified)	i	9.6	i	i	i
CCC(=O)N1CC[C@@H]2[C@H](CO)Nc3ccc(C#Cc4ccccc4)cc3[C@@H]21	nt	i	nt	nt	i
CN(C)S(=O)(=O)c1ccc(C(=O)NCCOc2ccccc2)cc1	i	nt	48	i	nt
NS(=O)(=O)c1cccc(NC(=O)CSc2nn(-c3ccccc3)c(=S)s2)c1	i	nt	i	i	i
C[C@@H]1CCCCO[C@@H](CN(C)C(=O)Nc2ccc(F)cc2)[C@@H](C)CN([C@@H](C)CO)C(=O)c2cc(NC(=O)Cc3ccccc3)ccc2O1	nt	i	nt	nt	i
Cc1ccc(Nc2ncnc3nc[nH]c23)cc1Cl	nt	i	i	i	i
Cc1ccc(S(=O)(=O)N2CCCCC2)cc1NC(=O)CCNC(=O)c1ccc([N+](=O)[O-])cc1	i	i	i	59	i
CO[C@@H]1CN(C)C(=O)c2cc(NC(=O)CC(F)(F)F)ccc2OC[C@@H](C)N(C(=O)C2CCOCC2)C[C@H]1C	nt	i	nt	i	i
CC(C)(C)[S@@](=O)N1Cc2cc(C(=O)N3CCOCC3)nc(-c3cccc(C4=CCCC4)c3)c2[C@H]1CCO	nt	nt	nt	nt	i
CCc1ccc(C(=O)N/N=C(\C)c2cccnc2)s1	109	i	i	i	i
Cc1ccc(-c2ccc3c(c2)O[C@@H](CN(C)CC2CCCC2)[C@H](C)CN([C@@H](C)CO)S3(=O)=O)cc1	nt	i	nt	nt	i
COc1ccc(CNC(=O)CCCn2nc(C)c([N+](=O)[O-])c2C)cc1OC	i	i	38	i	i
Fc1ccc(NC(=S)N/N=C/c2ccc(F)c(F)c2)cc1	i	i	i	i	i
COc1cc(OC)c2c(-c3cccc(-c4ccc(OC)c(F)c4)c3)cc(=O)oc2c1	i	8.5	i	i	i
c1ccc2cc(C3CCCCC3)ncc2c1	99	i	i	i	i
CCOCCOC(=O)c1[nH]c2c(c1C)C(=O)CC(c1ccc(OC)c(OC)c1)C2 (stereo unspecified)	i	i	i	i	i
O=C(C[C@H]1CC[C@H]2[C@@H](COC[C@H](O)CN2S(=O)(=O)c2ccc(F)cc2)O1)NCC1CCCCC1	nt	i	nt	i	i
